DT40 TDP1 no CPT: qHTS for Inhibitors of human tyrosyl-DNA phosphodiesterase 1 (TDP1): qHTS in cells in absence of CPT; 420,000 tested, 15% active; Potency, µM (titrated, usually from 46.2 µM), inactives show top-dose activity change, negative = growth inhibition, actives largely listed as inhibitors; DT40 Tdp1-/- hTDP1 cells, no CPT, ATP luminescence, 48 h; note: potency is the fitted concentration of half-maximal effect; nearly all actives have a fitted effect of over 55% in size
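Readout: luminescence from CellTiter-Glo after 30 min in the dark at RT. Cells: DT40 Tdp1-/- with stable hTDP1, 400/well. Exposure: compounds alone, ≥48 hr, 37 °C.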
CtBP-E1A inh: qHTS Assay for Inhibitors of the CtBP/E1A Interaction; 340,000 tested, 0.49% active; activity change, % (concentration not given with the values); AlphaScreen GST-E1A/His-CtBP binding, 1536-well; active compounds read low; CtBP / adenovirus E1A interaction (AlphaScreen); in the data active = activity change below about -65%; inconclusive = mostly about -30% to -63%
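Homogeneous bead-based format: GST-tagged E1A captured on glutathione donor beads, His-tagged CtBP on nickel acceptor beads; compounds precede bead addition by 2 h at 37 °C.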
TDP1 inh: qHTS Assay for Inhibitors of Tyrosyl-DNA Phosphodiesterase (TDP1) | recombinant TDP1, AlphaScreen DNA substrate cleavage | Potency, µM (highest dose often 130 µM), for the others: at the top dose activity change, negative = inhibition, most hits filed as inhibitors | Tyrosyl-DNA phosphodiesterase 1 (Homo sapiens), Q9NUW8 | 350,000 tested, 0.28% active; note: potency is the fitted concentration of half-maximal effect; nearly all actives have a fitted effect of over 40% in size
Target sequence (Q9NUW8 whole entry, looked up): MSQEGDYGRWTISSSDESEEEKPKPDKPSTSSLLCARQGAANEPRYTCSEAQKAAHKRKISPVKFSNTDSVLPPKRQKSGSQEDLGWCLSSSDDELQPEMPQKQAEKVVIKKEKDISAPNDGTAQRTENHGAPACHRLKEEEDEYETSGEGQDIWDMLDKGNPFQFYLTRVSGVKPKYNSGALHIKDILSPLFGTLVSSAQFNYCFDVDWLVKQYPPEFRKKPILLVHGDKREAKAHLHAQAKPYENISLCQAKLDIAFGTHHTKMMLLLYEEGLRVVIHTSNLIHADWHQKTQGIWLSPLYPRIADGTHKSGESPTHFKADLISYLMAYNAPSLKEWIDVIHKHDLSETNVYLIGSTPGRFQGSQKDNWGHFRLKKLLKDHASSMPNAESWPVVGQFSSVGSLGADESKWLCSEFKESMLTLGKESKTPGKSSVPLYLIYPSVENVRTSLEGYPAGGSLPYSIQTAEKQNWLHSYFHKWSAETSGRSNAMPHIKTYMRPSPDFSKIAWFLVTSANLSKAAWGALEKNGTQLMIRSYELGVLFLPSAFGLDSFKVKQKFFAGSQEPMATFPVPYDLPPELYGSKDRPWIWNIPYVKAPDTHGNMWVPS
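Recombinant E. coli-expressed Tdp1 (1 nM) preincubated with compound 15 min at RT, then 5'-biotin/3'-phosphotyrosine-FITC DNA substrate (15 nM) added for 5 min. AlphaScreen beads (10 ug/ml) added, 10 min RT; tyrosine-FITC cleavage read as signal loss.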
IL1B secr inh: qHTS for Inhibitors of Inflammasome Signaling: IL-1-beta AlphaLISA Primary Screen. activity change, % at 57.5 µM. 360,000 tested, 4.7% active. AID 743279, 2014. THP-1 LPS/ATP IL-1B secretion, AlphaLISA, 16 h; active compounds read low; in the data active = activity change below about -50%; inconclusive = mostly about -30% to -49%
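THP-1 cells pretreated 1 hr with compounds (up to 57.5 uM final), then stimulated with LPS (250 ng/mL final) plus ATP (1.25 mM final); secreted IL-1B measured by AlphaLISA after 16 hr, decreased signal indicating inhibition.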
Six1-Eya2 blk: qHTS Assay for Inhibitors of the Six1/Eya2 Interaction. Homeobox protein SIX1 (Homo sapiens) + Protein phosphatase EYA2 (Homo sapiens), …. AlphaScreen GST-Six1/His-Eya2 binding, biochemical; active compounds read low. activity change, % (concentration not given with the values). 360,000 tested, 0.56% active. AID 651725, 2012; in the data active = activity change below about -65%; inconclusive = mostly about -30% to -63%
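AlphaScreen luminescence read after one hour at 37 °C in darkness. Pin-transferred compounds met GST-Six1 and His-Eya2 protein (5X stock 250 nM/500 nM) plus glutathione donor and Ni-chelate acceptor beads (5X, 50 ug/mL).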
DT40 TDP1 CPT: qHTS for Inhibitors of human tyrosyl-DNA phosphodiesterase 1 (TDP1): qHTS in cells in presence of CPT; Potency, µM (series often up to 46.2 µM), inactives show at the top dose activity change, negative = growth inhibition, hits mostly inhibitors; 420,000 tested, 12% active; chicken DT40 Tdp1-/-;hTDP1 cells + 20 nM CPT, ATP luminescence, 48 h; note: potency is the fitted concentration of half-maximal effect; nearly all actives have a fitted effect of over 55% in size
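Chicken DT40 Tdp1-/- cells stably complemented with human TDP1 were seeded at 400 cells/well in medium containing 20 nM camptothecin, exposed to pin-transferred compounds, and grown at 37 °C for at least 48 hr. Viability was read as ATP luminescence.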
Starred values were filed as active, the others as inactive; [ ] = remark or other dose. This is a sample that favours compounds with a hit; in the whole collection about 18% have one here. Unless noted, calls come from the whole dose curve; as a rule, active = well fitted curve in the direction sought with a large enough effect; inconclusive = small, poorly fitted or top-dose-only effect, or another doubt; inactive = no such curve, though single readings can be large; an effect the other way counts as inactive or inconclusive. % is set by controls: 0 for no effect and ±100 for the full control effect.

For O=C(O)c1c(Cl)cccc1Nc1ccccc1 the results were DT40 TDP1 no CPT 23.1µM*, CtBP-E1A inh -8.0, IL1B secr inh -3.2, Six1-Eya2 blk 2.3 and DT40 TDP1 CPT -9.7%.
O=c1c2ccccc2nc2c3ccccc3cnn12 was read as DT40 TDP1 no CPT inconclusive, CtBP-E1A inh inconclusive, TDP1 inh 7.5%, IL1B secr inh 0.0, Six1-Eya2 blk inconclusive and DT40 TDP1 CPT inconclusive.
CC(C)CN1C(=O)C(=Nc2cccnc2)c2ccccc21 was read as DT40 TDP1 no CPT 4.61µM*, CtBP-E1A inh 2.2, TDP1 inh 0.0%, IL1B secr inh 79.0, Six1-Eya2 blk 1.4 and DT40 TDP1 CPT 3.66µM*.
Screening COCCNC(=O)/C(C#N)=C/c1cc(C)n(C2CCCCC2)c1C returned DT40 TDP1 no CPT 16.4µM*, TDP1 inh 0.0%, IL1B secr inh -14.7, Six1-Eya2 blk 3.7 and DT40 TDP1 CPT inconclusive.
CCC(C)NC(=O)CSc1nnc(-c2ccncc2)n1-c1ccc(OC)cc1 (centres undefined) was read as DT40 TDP1 no CPT -3.0%, CtBP-E1A inh 4.3, TDP1 inh 2.9%, IL1B secr inh 2.4, Six1-Eya2 blk 0.6 and DT40 TDP1 CPT -3.7%.
COc1ccc(Cl)cc1NC(=O)CN(C)C(C)C(=O)NC(=O)NC1CCCCC1 (centres undefined) was read as DT40 TDP1 no CPT 18.4µM*, CtBP-E1A inh -2.7, TDP1 inh -12.2%, IL1B secr inh inconclusive, Six1-Eya2 blk 1.5 and DT40 TDP1 CPT inconclusive.
O=C(N/N=C/c1cccc([N+](=O)[O-])c1)c1ccc(Br)cc1 was read as DT40 TDP1 no CPT -4.9%, CtBP-E1A inh -0.7, TDP1 inh 0.0%, IL1B secr inh -29.9, Six1-Eya2 blk -0.8 and DT40 TDP1 CPT 8.0%.
Screening Fc1ccc(Oc2cnns2)cc1 returned DT40 TDP1 no CPT 12.5%, CtBP-E1A inh 12.8, TDP1 inh -3.8%, IL1B secr inh 23.2, Six1-Eya2 blk 4.3 and DT40 TDP1 CPT 33.4%.
O=C(CSc1nnc(-c2ccccc2)o1)c1nnc(-c2ccccc2)o1 was read as DT40 TDP1 no CPT inconclusive, CtBP-E1A inh -13.5, TDP1 inh 9.1%, IL1B secr inh -0.6, Six1-Eya2 blk -19.2 and DT40 TDP1 CPT -21.0%.
Screening Cc1c(CC(=O)O)c(=O)oc2c(C)c3occ(-c4ccccc4)c3cc12 returned DT40 TDP1 no CPT -3.9%, CtBP-E1A inh 0.0, IL1B secr inh 2.6, Six1-Eya2 blk -77.1* and DT40 TDP1 CPT 4.5%.
CCCC(c1nnnn1C1CCCC1)N1CCN(c2ccccc2F)CC1 (centres undefined) was read as DT40 TDP1 no CPT 23.1µM*, CtBP-E1A inh -1.1, TDP1 inh -1.9%, IL1B secr inh 1.2, Six1-Eya2 blk -2.3 and DT40 TDP1 CPT inconclusive.
`Cc1ccccc1CC1(C)C(=O)Nc2ccc(S(=O)(=O)NC3CCCCC3)cc21` (centres undefined) gave DT40 TDP1 no CPT 20.6µM*, CtBP-E1A inh 0.3, IL1B secr inh 62.7, Six1-Eya2 blk 2.8 and DT40 TDP1 CPT inconclusive.
Screening Cn1cccc1/C=C1\SC(=Nc2ccccc2)NC1=O returned DT40 TDP1 no CPT 2.31µM*, TDP1 inh 2.6%, IL1B secr inh 139.7, Six1-Eya2 blk -5.2 and DT40 TDP1 CPT 2.91µM*.
Screening O=C(CSc1n[nH]c(=O)[nH]c1=O)N/N=C/c1ccccc1O returned DT40 TDP1 no CPT -3.4%, CtBP-E1A inh -76.8*, TDP1 inh 2.2%, IL1B secr inh 11.2, Six1-Eya2 blk -79.9* and DT40 TDP1 CPT 13µM*.
For O=C(NC1CCCCCC1)C(=S)N1CCOCC1 the results were DT40 TDP1 no CPT 16.4µM*, CtBP-E1A inh -3.3, TDP1 inh -2.7%, IL1B secr inh -7.2, Six1-Eya2 blk 14.5 and DT40 TDP1 CPT inconclusive.
For COc1ccc(C(=O)Nc2ccc3c(c2)CCCN3C(=O)c2cccs2)c(OC)c1 the results were DT40 TDP1 no CPT 11.6µM*, TDP1 inh 3.8%, IL1B secr inh 6.9, Six1-Eya2 blk inconclusive and DT40 TDP1 CPT 8.2µM*.
O=C(NCCCc1nc2ccccc2n1Cc1ccc(F)cc1)C1CCCCC1 was read as DT40 TDP1 no CPT 25.9µM*, TDP1 inh 7.6% and DT40 TDP1 CPT inconclusive.
COc1ccc(/C=C2/CCCC(C(=O)C(F)(F)F)=C2O)cc1OC was read as DT40 TDP1 no CPT 18.4µM*, TDP1 inh 2.7%, IL1B secr inh inconclusive, Six1-Eya2 blk -2.4 and DT40 TDP1 CPT 23.1µM*.
`Cc1sc(N/N=C/C=C/c2ccccc2)nc1-c1ccccc1` gave DT40 TDP1 no CPT inconclusive, CtBP-E1A inh -6.5, TDP1 inh 6.4%, IL1B secr inh -19.7, Six1-Eya2 blk 6.2 and DT40 TDP1 CPT inconclusive.
For COC(=O)CCC(=O)Nc1cccc(Cl)c1 the results were DT40 TDP1 no CPT inconclusive, CtBP-E1A inh 1.2, TDP1 inh -9.1%[56.1 µM], IL1B secr inh -2.6, Six1-Eya2 blk 10.4 and DT40 TDP1 CPT -16.1%.
For COc1ccc(/C=C2/SC(=S)N(CCCC(=O)Nc3cccc(O)c3)C2=O)cc1 the results were DT40 TDP1 no CPT inconclusive, CtBP-E1A inh inconclusive, TDP1 inh -0.1%, IL1B secr inh -78.9*, Six1-Eya2 blk -24.1 and DT40 TDP1 CPT inconclusive.
For CCN(Cc1ccccc1)C1CCN(Cc2ccccc2)CC1 the results were DT40 TDP1 no CPT 5.7%, CtBP-E1A inh 5.2, TDP1 inh 6.4%, IL1B secr inh inconclusive, Six1-Eya2 blk -4.8 and DT40 TDP1 CPT -3.4%.
Screening CC(C)(C)CNC(=O)c1cc2c(Br)ccc(Br)c2nc1N returned DT40 TDP1 no CPT inconclusive, CtBP-E1A inh 3.3, IL1B secr inh 0.0, Six1-Eya2 blk -1.7 and DT40 TDP1 CPT inconclusive.
CCc1ccccc1OCCOc1ccc(C)cc1OC was read as DT40 TDP1 no CPT 29.1µM*, CtBP-E1A inh 52.8, TDP1 inh -14.4%, IL1B secr inh 25.9, Six1-Eya2 blk 40.2 and DT40 TDP1 CPT inconclusive.
